Source: PubChem BioAssay

tested on: Human papillomavirus type 1a protein E7 (residues 44-93); assay: small molecules binding HPV E7 44-93 – biochemical, small-molecule microarray, residues 44-93, 635 nm fluorescence, primary screen (AID 1108); details: fluorescence 635 nm, higher = more signal;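 note: E7 fragment applied at 1 µg/mL in TBST for 1 h at 4 C; score combines spot fluorescence with its signal to noise ratio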

SMILES	composite z-score
CC(C)(C)OC(=O)CC[C@]1(C(=O)N2CCOCC2)N=C(c2ccc(OCCCO)cc2)O[C@H]1c1ccccc1CN=[N+]=[N-]	1.36
CC(c1ccccc1)C(O)C1C=CC2C(=O)N(c3ccccc3)C(=O)C2N1Nc1ccc(C#N)cc1 (stereo not drawn)	1.41
COc1ccc(CCNC(=O)[C@@]2(Sc3ccc(C)cc3)CC(=O)N(Cc3cc(C(F)(F)F)cc(C(F)(F)F)c3)[C@@H]2c2ccc(CO)cc2)cc1	-1.13
CCOC(=O)C[C@H]1[C@H](OC(=O)c2cc3ccccc3oc2=O)[C@@H](NC(=O)C2CCCCC2)c2cc(OCCCO)ccc2N1C(=O)Cc1ccc(OC)cc1	0.612
CC1CC/C=C\[C@H]2OC34C=CCN(CCN5CCOCC5)C(=O)[C@H]3N(CCCCCCO)C(=O)[C@@H]4C2C(=O)O1 (stereo partly drawn)	-1.14
CCOC(=O)C1=CC[C@@H](c2ccc(F)cc2)N(S(=O)(=O)c2ccc(C)cc2)[C@H]1c1ccc([N+](=O)[O-])cc1	1.34
COC(=O)[C@@]1(Cc2ccc(OC)cc2)[C@@H]2[C@@H](CC(=O)[C@H]2CC(=O)C(=O)N2CCCC2)CN1C(=O)c1ccccc1	0.43
C=CCNC(=O)[C@H]1[C@@H]2C(=O)O[C@@H](c3ccccc3)[C@@H](c3ccccc3)N2[C@@H](c2ccc(O)cc2)[C@]12C(=O)Nc1ccc(C#CC3=CCCCC3)cc12	1.32
COC(=O)Cn1c(C(=O)N(C)C)cc2c1C[C@H]1CN(C(=O)c3ccccc3)[C@@](Cc3ccc(OC)cc3)(C(=O)OC)[C@@H]21	1.3
O=C1O[C@@H](c2ccccc2)[C@@H](c2ccccc2)N2[C@@H](c3ccc(O)cc3)[C@]3(C(=O)Nc4ccc(C#CC5=CCCCC5)cc43)[C@@H](C(=O)N3CCCCCCC3)[C@H]12	1.38
CC(C)C[C@H]1NC(=O)[C@@]23C(=O)N[C@@H](Cc4ccccc4)C2[C@H](C)[C@@]2(C)O[C@H]2C3/C=C/C/C=C\CNC(=O)[C@@H]2CCCN2C1=O (stereo partly drawn)	0.612
C#CCN(C/C=C/c1ccccc1)[C@H](CO[Si](C)(C)C(C)(C)C)c1ccccc1	-0.115
COC(=O)C1(CC(C)C)C=C2C(=C(C(C)C)C(=O)C2C)CN1 (stereo not drawn)	-0.57
CC=CC(O)C1C=CC2C(=O)N(C)C(=O)C2N1NC(=O)OC(C)(C)C (stereo not drawn)	-1.08
COc1cc2c(cc1O)C(C1CC1)N(Cc1ccc([N+](=O)[O-])o1)CC2 (stereo not drawn)	1.29
CC(C)C[C@H]1NC(=O)[C@@H](C)NC(=O)[C@@]23C(=O)N[C@@H](Cc4ccccc4)C2[C@H](C)[C@@]2(C)O[C@H]2C3/C=C/C/C=C\CNC1=O (stereo partly drawn)	1.29
COCCOC(=O)N1C(=O)[C@@]2(c3cc(C#Cc4ccc(OC)cc4)ccc31)[C@H](C(=O)N1CCCCCCC1)[C@H]1C(=O)O[C@H](c3ccccc3)[C@H](c3ccccc3)N1[C@@H]2c1ccccc1OCCO	1.35
CCCCN1CC=CC23O[C@@H]4C=CCOC(=O)[C@@H]4[C@H]2C(=O)N(C(CO)C(C)C)[C@@H]3C1=O (stereo partly drawn)	-0.321
C[C@H]1NC(=O)C([C@@H](C)OCc2ccccc2)NC(=O)[C@@]23C(=O)N[C@@H](Cc4ccccc4)C2[C@H](C)[C@@]2(C)O[C@H]2C3/C=C/C/C=C\CNC1=O (stereo partly drawn)	-0.037
C=CCC(OC(C)=O)[C@@H]1[C@@H](N(Cc2cc3ccccc3o2)C(=O)c2cccc3ccccc23)c2cc(OCCCO)ccc2N1C(=O)c1ccc2ccccc2c1 (stereo partly drawn)	-0.0617
NC(=O)NCC#Cc1ccc2c(c1)[C@]1(C(=O)N2)[C@H](C(=O)N2CCCCCCC2)[C@H]2C(=O)O[C@H](c3ccccc3)[C@H](c3ccccc3)N2[C@@H]1c1ccc(O)cc1	0.0787
[N-]=[N+]=NCc1ccccc1[C@H]1OC(c2ccc(OCCCO)cc2)=N[C@@]1(Cc1ccccc1)C(=O)N1CCOCC1	1.06
CC(C)=CCN(C(=O)C#Cc1ccccc1)[C@H](CO)c1ccccc1	1.16
CCCC=C(CCC)[C@@H](NC(=O)c1ccco1)c1ccc(C(=O)OC)cc1	1.43
CN(C)CCCCNC(=O)[C@H]1C[C@H]2C(=O)NCC(=O)N2[C@H]1c1cccc(OCCO)c1	-0.433
N#Cc1ccc(C(O)C2C=CC3C(=O)NC(=O)C3N2Nc2ccccn2)cc1 (stereo not drawn)	0.447
C=CCC(OC(C)=O)[C@@H]1[C@@H](N(Cc2ccc(-c3cccc(C(F)(F)F)c3)o2)C(=O)Cc2ccc(F)cc2)c2cc(OCCCO)ccc2N1C(=O)c1ccc2ccccc2c1 (stereo partly drawn)	-1.18
COCCOC(=O)N1C(=O)[C@@]2(c3cc(C#CC4(O)CCCCCC4)ccc31)[C@H](c1ccc(OCCO)cc1)N1[C@H](c3ccccc3)[C@H](c3ccccc3)OC(=O)[C@H]1[C@@H]2C(=O)N1CCCCCCC1	1.41
